{
  "source": "PubChem BioAssay AID1851",
  "about": "(National Center for Advancing Translational Sciences (NCATS), 2009)",
  "note": "About 5,800 (36%) of roughly 16,000 compounds were called active. Inconclusive results (about 23%) are left out. Some of the results follow. Unmarked numbers belong to inactive results. Calls follow the shape of the dose curve; as a rule, active = well fitted curve in the direction sought with a large enough effect; inconclusive = small, poorly fitted or top-dose-only effect, or effect the other way; inactive = no such curve, though single readings can be large or run the other way. % is scaled to controls: 0 for no effect and ±100 for the full control effect.",
  "data": [
    {"molecular_target": "Cytochrome P450 2C19 (Homo sapiens) (UniProt P33261)", "sequence (P33261 whole entry, looked up)": "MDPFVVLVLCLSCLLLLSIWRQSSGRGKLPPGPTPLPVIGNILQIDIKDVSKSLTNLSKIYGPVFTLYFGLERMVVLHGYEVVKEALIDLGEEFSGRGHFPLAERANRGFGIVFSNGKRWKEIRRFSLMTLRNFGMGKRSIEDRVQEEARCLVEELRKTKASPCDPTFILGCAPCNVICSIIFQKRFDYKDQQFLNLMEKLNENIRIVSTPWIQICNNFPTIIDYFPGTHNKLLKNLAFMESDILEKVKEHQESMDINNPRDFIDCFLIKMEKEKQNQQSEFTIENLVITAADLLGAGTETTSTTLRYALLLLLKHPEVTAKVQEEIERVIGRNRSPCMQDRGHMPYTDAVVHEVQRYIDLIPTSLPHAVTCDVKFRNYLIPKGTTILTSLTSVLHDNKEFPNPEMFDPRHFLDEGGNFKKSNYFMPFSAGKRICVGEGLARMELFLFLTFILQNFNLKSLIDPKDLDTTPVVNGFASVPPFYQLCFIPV", "experiment": "Cytochrome panel assay with activity outcomes", "conditions": "recombinant CYP, pro-luciferin dealkylation, luminescence, p450-cyp2c19; series mostly up to 57.1 µM; activity, negative = inhibition: at the top concentration", "values": [
      {"smiles": "N[C@@H](Cc1c[nH]c2ccccc12)C(=O)O", "activity, negative = inhibition": "-11.9%"},
      {"smiles": "COc1ccc(C(=O)N2CCC[C@@]3(CCN(C(=O)NC(C)C)C3)C2)cc1", "activity, negative = inhibition": "13.2%"},
      {"smiles": "CCOC(=O)c1ccc(NC(=O)Nc2ccc3c4c(cccc24)C(=O)N3CC)cc1", "AC50": "11.2 µM (active)"},
      {"smiles": "CCCCNC(=O)NC1C(NC(=O)NCCCC)N(C)C(=O)N1C", "note": "(centres undefined)", "activity, negative = inhibition": "-13.7%"},
      {"smiles": "O=C(Nc1ccccc1Cl)c1ccn[nH]1", "activity, negative = inhibition": "14.8%"},
      {"smiles": "Cn1c(-c2ccc(F)cc2)cnc1NCc1cccc(F)c1", "AC50": "6.31 µM (active)"},
      {"smiles": "CCCCN(C)CCCNC(=O)CCn1nc(-c2ccccc2)ccc1=O", "activity, negative = inhibition": "-12.1%"},
      {"smiles": "Cc1ccc(-c2c3c(nc4sc(C(N)=O)c(N)c24)CCC3)cc1", "AC50": "14.1 µM (active)"},
      {"smiles": "CCn1cnc2sc(C(=O)N3CCN(c4ccc(OC)cc4)CC3)c(C)c2c1=O", "AC50": "10 µM (active)"},
      {"smiles": "Cc1ccc(C2CC(C(F)(F)F)n3nc(C(=O)NCCN4CCOCC4)cc3N2)cc1", "note": "(centres undefined)", "activity, negative = inhibition": "-29.1%"},
      {"smiles": "O=C(CCS(=O)(=O)c1cccs1)N1CCN(c2ccc(F)cc2)CC1", "AC50": "0.891 µM (active)"},
      {"smiles": "COc1ccc(-n2cnc3sc(-c4ccccc4)cc3c2=O)cc1", "AC50": "14.1 µM (active)"},
      {"smiles": "OC(c1ccccc1)(c1ccc(F)cc1)C(c1ccccc1)N1CCOCC1", "note": "(centres undefined)", "AC50": "2.82 µM (active)"},
      {"smiles": "CCc1cccc2c(-c3ccccc3)c3c(nc12)OCC3", "AC50": "7.94 µM (active)"},
      {"smiles": "C/C(=N\\NC(=O)c1ccc(Br)cc1)c1ccccc1", "AC50": "2.82 µM (active)"},
      {"smiles": "Cc1ccc(OCCCN2C(=O)C(=O)c3cccc(C)c32)cc1", "AC50": "3.98 µM (active)"},
      {"smiles": "Cc1cccc(CNc2ccnc(-c3cccc(C#N)c3)n2)c1", "AC50": "2.51 µM (active)"},
      {"smiles": "c1ccc(SC(Sc2ccccc2)c2ccc3c(c2)OCO3)cc1", "AC50": "0.0316 µM (active)"},
      {"smiles": "O=C(Oc1ccccc1)N1CCC2(CC1)CN(c1ncccn1)C2", "activity, negative = inhibition": "-27.7%"},
      {"smiles": "Cc1ccc(C2Nc3ccccc3C(=O)N2Cc2ccco2)cc1", "note": "(centres undefined)", "AC50": "2.82 µM (active)"},
      {"smiles": "COc1ccc(CNc2ncnc3ccc(-c4ccccc4OC)cc23)c(OC)c1", "AC50": "7.94 µM (active)"},
      {"smiles": "CCC(CC)c1nnc(NC(=O)c2cccc(S(=O)(=O)N3CCc4ccccc43)c2)s1", "AC50": "7.94 µM (active)"},
      {"smiles": "CCOc1ccc(-n2c(SCC(=O)Nc3ccccc3C)n[nH]c2=O)cc1", "AC50": "5.62 µM (active)"},
      {"smiles": "Cc1ccccc1OCC(=O)Nc1ccc(N2CCN(C(=O)C(C)C)CC2)c(Cl)c1", "AC50": "8.91 µM (active)"},
      {"smiles": "CCOC(=O)c1sc(N(Cc2ccccc2)C(=O)CN2C(=O)CN(C)C2=O)nc1C", "AC50": "15.8 µM (active)"},
      {"smiles": "Cc1ccc(CS(=O)(=O)CCC(=O)N2CCOCC2)cc1", "activity, negative = inhibition": "-8.97%"},
      {"smiles": "CN1CCN(c2nc(-c3cccc(C#N)c3)nc3ccccc23)CC1", "activity, negative = inhibition": "-12.9%"},
      {"smiles": "CCOC(=O)c1c(NC(=O)c2c(C)noc2C)sc2c1CCCCC2", "activity, negative = inhibition": "-4.88%"},
      {"smiles": "Cc1ccc2cc3cc(C(=O)N4CCCCC4C)oc3nc2c1", "note": "(centres undefined)", "AC50": "14.1 µM (active)"},
      {"smiles": "O=C(CO)N/N=C/c1ccccc1F", "activity, negative = inhibition": "-2.42%"},
      {"smiles": "COc1ccc(N(C)S(=O)(=O)c2ccc3c(c2)CCC(=O)N3)cc1", "AC50": "6.31 µM (active)"},
      {"smiles": "N#CC(CC(=O)O)=C(c1ccccc1)c1ccccc1", "activity, negative = inhibition": "5.19% [at 11.4 µM]"},
      {"smiles": "CC(=O)N1c2ccc(S(=O)(=O)CCC(=O)O)cc2CC1C", "note": "(centres undefined)", "activity, negative = inhibition": "-4.88%"},
      {"smiles": "CC[n+]1c(/C=C/Nc2ccccc2)oc2ccccc21", "activity, negative = inhibition": "-22%"},
      {"smiles": "CCn1c(-c2ccccc2Cl)nn(CC(=O)Nc2cc(Cl)ccc2Cl)c1=S", "AC50": "1.78 µM (active)"},
      {"smiles": "COc1cccc(Cn2c(=O)c(-c3cn(C)c4ccccc34)nc3cncnc32)c1", "activity, negative = inhibition": "-42.6%"},
      {"smiles": "O=C(CCc1ccccc1)NNC(=O)c1ccco1", "activity, negative = inhibition": "-17.8%"},
      {"smiles": "CCOC(=O)c1cnc2c(cnn2C)c1NCCCN(C)C", "activity, negative = inhibition": "-21.4%"},
      {"smiles": "CC(C)CCN1CC(C(=O)N2CCN(c3ccc(F)cc3)CC2)CC1=O", "note": "(centres undefined)", "activity, negative = inhibition": "-56.6%"},
      {"smiles": "CCn1nccc1C(=O)Nc1nc2ccccc2n1CCN1CCCCC1", "activity, negative = inhibition": "-4.94%"},
      {"smiles": "O=C1NC(=S)N/C1=C/c1cccc([N+](=O)[O-])c1O", "activity, negative = inhibition": "-7.68%"},
      {"smiles": "Cc1ccc(-c2csc(N3CCC(NS(=O)(=O)c4ccc5c(c4)OCCO5)CC3)n2)cc1", "AC50": "3.16 µM (active)"},
      {"smiles": "N#Cc1cccc(NC(=O)N2CCCC3(CCN(C(=O)c4csnn4)CC3)C2)c1", "activity, negative = inhibition": "3.09%"},
      {"smiles": "Fc1ccc(C(OCCCc2cnc[nH]2)c2ccc(F)cc2)cc1", "AC50": "0.00398 µM (active)"},
      {"smiles": "CN1CCCCC1=NCCCn1cnc2c1c(=O)n(C)c(=O)n2C", "activity, negative = inhibition": "16.6%"},
      {"smiles": "CC(C)=NNc1ncnc2nc[nH]c12", "activity, negative = inhibition": "43.1% [at 11.4 µM]"},
      {"smiles": "Cn1c(=O)cc(SCC(=O)NCCN2CCN(c3ccccc3F)CC2)c2cc(Cl)ccc21", "AC50": "11.2 µM (active)"},
      {"smiles": "Cc1nc2ccccn2c1C(=O)N/N=C/c1ccccc1[N+](=O)[O-]", "activity, negative = inhibition": "-3.18%"},
      {"smiles": "O=C(O)CCCSc1nc2ccccc2s1", "activity, negative = inhibition": "20.2% [at 11.4 µM]"}
    ]}
  ]
}
